D1 PAM: human D1 dopamine receptor positive modulation | P21728 | HEK293 TREx D1 cells, calcium flux, dopamine EC20 potentiation | potentiation, % at 10 µM | 0.036% of 360,000 active; in the data active = potentiation above about 30%; note: 0% is about no effect
TRHR PAM: allosterically enhances the human TRH receptor; TRHR cells, fluo-8 calcium fluorescence, EC20 TRH enhancement; enhancement, % at 2 µM; 0.66% of 360,000 active; AID 493056; in the data active = enhancement above about 30%; note: 0% is about no effect
Target sequence (P34981 whole entry, looked up): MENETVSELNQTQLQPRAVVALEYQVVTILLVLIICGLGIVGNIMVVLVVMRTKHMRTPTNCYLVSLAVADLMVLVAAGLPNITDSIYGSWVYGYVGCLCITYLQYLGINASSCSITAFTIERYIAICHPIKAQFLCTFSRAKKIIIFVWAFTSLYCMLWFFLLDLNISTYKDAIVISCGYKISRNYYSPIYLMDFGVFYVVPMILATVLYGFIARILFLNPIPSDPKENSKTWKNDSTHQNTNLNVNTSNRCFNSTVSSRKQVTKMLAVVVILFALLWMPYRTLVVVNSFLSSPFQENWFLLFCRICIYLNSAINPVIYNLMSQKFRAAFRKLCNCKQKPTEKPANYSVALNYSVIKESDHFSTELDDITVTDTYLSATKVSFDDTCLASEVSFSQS
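Enhancer read-out: after compound pinning and an initial kinetic agonist-mode read, an EC20 of TRH (10 nM final) was injected and fluo-8 calcium signal (Ex 480/Em 530) followed at 1 s/cycle for 100 cycles in TRHR-expressing cells.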
D1 agonist: human D1 receptor agonism; P21728; HEK293 T-REx D1 cells, calcium flux, agonist mode; activation, % at 2 µM; 1% of 360,000 active; AID 504660; note: 0% is about no effect
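Inducible HEK293 T-REx D1 cells, force-coupled to calcium signalling, were plated at 4000 cells/well with tetracycline and held overnight at 30 C. After no-wash calcium dye loading, compound-evoked calcium rise over 180 s flagged agonists.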
TRHR agonist: agonists of human TRH receptor | activation, % at 2 µM | TRHR cells, calcium flux fluo-8, FDSS agonist mode | P34981 | 0.18% of 360,000 active; note: 0% is about no effect
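Fluo-8-loaded TRHR cells; 10 s baseline, compound added, kinetic Ca2+ fluorescence read 1/s, agonist mode.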
D1 antagonist: blocks dopamine activation of the human D1 receptor; AID 504652; 3.2% of 360,000 active; P21728; HEK293 TREx D1 cells, calcium flux, dopamine EC80; active compounds read low; activity change, negative = inhibition, % at 10 µM; in the data active = activity change below about -30%; note: % is set by controls: 0 for no effect and ±100 for the full control effect
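HEK293 T-REx cells expressing inducible, force-coupled D1 receptor; no-wash Ca dye, 30–90 min RT. Cmpd → 180 s read at 1 Hz → EC80 DA → 180 s read.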
An asterisk follows results filed as active; / = not tested or not shown. This is a sample that favours compounds with a hit; in the whole collection about 4.7% have one here. Cut-off read from the data, not from the text of the source, unless noted: active = activation above about 30%; inactive = the rest.

SMILES | D1 PAM | TRHR PAM | D1 agonist | TRHR agonist | D1 antagonist
O=C(Nc1cc(Cl)ccc1O)c1cc2nc(-c3ccc4c(c3)OCO4)cc(C(F)(F)F)n2n1 | -2 | 12 | -1 | 1 | -2
Cc1nc2c(-c3ccccc3)c(C)nn2c(C)c1CCC(=O)NCc1ccccc1Cl | -2 | 4 | 2 | 0 | -1
Cc1cc(-c2ccc(C(C)C)c(S(=O)(=O)NCCN3CCC(C)CC3)c2)on1 | -6 | 25 | 44* | 0 | -29
CC/C(=N/N=C(\CC)c1ccccc1)c1ccccc1 | -2 | 8 | 0 | 0 | -46*
CC(=O)c1c(C)[nH]c(C(=O)COC(=O)c2cccnc2Cl)c1C | -1 | 3 | 11 | 1 | -33*
Cc1cc2ccccc2c(=O)n1CC(=O)Nc1ccc2c(c1)OCCO2 | -2 | 31* | 1 | 0 | -3
CCOc1ccccc1-c1noc(CSc2nnc(-c3ccccc3)n2-c2ccc(F)cc2)n1 | -1 | -4 | 11 | -1 | -24
COc1ccc(C2NC(=O)C(C#N)=C(S)N2c2cccc(C)c2)cc1OC (stereo not given) | -4 | 8 | 1 | -1 | -61*
O=C(/C=C/c1ccc2c(c1)OCO2)N1CCN(c2ccc(Cl)cc2)CC1 | 7 | -7 | 3 | 0 | 0
Cc1ccc(NC(=O)COC(=O)Cn2c(C)csc2=O)cc1C | -2 | 0 | 3 | -1 | -35*
O=Cc1ccc(Oc2ccc(F)cc2)nc1 | 5 | 1 | 2 | 0 | -4
O=C(c1ccc(N2CCCC2=O)cc1)N1CCN(c2ccccc2Cl)CC1 | -11 | 4 | 1 | 0 | -49*
O=C(CSc1nc(=O)[nH]c2c1CCCC2)Nc1ccc(Cl)c(Cl)c1 | 4 | -2 | -1 | 0 | /
COc1ccc(C2Nc3ccccc3C(=O)N2Cc2ccccc2)cc1 (stereo not given) | -4 | -2 | 4 | -1 | -39*
COc1ccc(CCNc2nnc(Sc3nnnn3-c3ccccc3)s2)cc1OC | -6 | 18 | 3 | -1 | -53*
COc1cc2cc(CNc3ccc(C)cc3)c(=O)n(CC(=O)Nc3ccc(F)cc3F)c2cc1OC | -2 | -3 | 7 | 6 | 1
O=C(Nc1cc(Cl)ccc1O)c1snnc1-c1ccccc1 | -3 | -8 | 19 | 3 | -39*
Cc1ccc(NC(=O)Cn2c(=O)n(CCCCC(=O)NCc3ccccc3Cl)c(=O)c3ccccc32)cc1C | -1 | -17 | 5 | -1 | -11
Cn1c(/C=C(\C#N)C(N)=S)ccc1-c1ccc(Br)cc1 | -10 | 10 | 1 | -1 | -37*
Cc1ccc(OCc2nc(-c3cccnc3)no2)cc1C | 2 | 1 | 1 | 0 | -18
Cc1cc(SCC(=O)OCC(=O)NC(C)c2ccccc2)c(C)cc1Br (stereo not given) | -1 | 14 | 8 | 0 | -41*
CCC(C)NC(=O)c1ccc(CS(=O)(=O)c2ccc(OC)cc2)o1 (stereo not given) | 8 | -6 | -1 | 0 | -38*
Cc1oc2ccc(O)c(CN3CCCC(C)C3)c2c1C(=O)Nc1ccccc1 (stereo not given) | 6 | 0 | -1 | 0 | 5
O=c1[nH]c(=O)n(Cc2ccco2)c2c1C(C(F)(F)F)(C(F)(F)F)N=C(CCC1CCCCC1)N2 | -5 | 4 | 26 | 2 | 23
COc1cc(/C(C)=N/Nc2ccc(C(=O)O)cc2)cc(OC)c1OC | 3 | 2 | 0 | 0 | -16
SMILES | D1 PAM | TRHR PAM | D1 agonist | TRHR agonist | D1 antagonist
COc1ccc(-c2csc(NC(=O)CS(=O)(=O)c3ccccc3)n2)cc1 | 0 | 1 | 3 | 0 | 7
Fc1ccc(Nc2nc(N3CCOCC3)c3ccccc3n2)cc1 | -11 | 7 | 3 | 0 | 0
COc1ccc(Cn2c(=O)[nH]c3cc(C(=O)N4CCN(Cc5ccccc5)CC4)ccc3c2=O)cc1 | -4 | -1 | 4 | 0 | -12
CC1CCN(C(=O)c2cc(-c3ccc(Cl)cc3)on2)CC1 | 0 | 2 | -2 | 0 | -2
COc1cc(/C=C2/C(=N)N3C(=NC2=O)SN=C3S(C)(=O)=O)ccc1OS(=O)(=O)c1ccccc1 | -2 | -2 | 1 | 0 | -24
O=C(NCc1ccccc1Cl)c1ccc2c(c1)ncn2-c1cccc(F)c1 | -6 | 3 | 3 | 0 | -13
COc1ccc(NC(=O)c2ccc3c(SCC(=O)O)c4c(nc3c2)CCC4)c(OC)c1 | 1 | 4 | 2 | 0 | -35*
COc1cccc(/C=N/NC(=O)c2[nH]c(C)c(C(=O)N/N=C/c3cccc(OC)c3O)c2C)c1O | -7 | -4 | 0 | 1 | -77*
CCOC(=O)c1ccc(NC(=O)CC2Nc3ccccc3NC2=O)cc1 (stereo not given) | 0 | 8 | 1 | 1 | 6
N#Cc1ccc(Oc2c(Cl)cncc2Cl)cc1 | -3 | 37* | 4 | 0 | 7
O=C(c1ccc(CS(=O)Cc2ccccc2Cl)o1)N1CCN(c2cccc(Cl)c2)CC1 (stereo not given) | -17 | 2 | 28 | -1 | -45*
CCOC(=O)C1CCCN(c2c(C(=O)c3ccc(C)cc3)cnc3ccc(OCC)cc23)C1 (stereo not given) | 1 | -3 | -1 | 1 | 15
O=C(CSc1nnc(CNC(=O)c2ccccc2)n1-c1cccc(Cl)c1)Nc1ccccc1F | 5 | 11 | 7 | -1 | -11
CCc1cc2c(-c3ccccc3)cc(=O)oc2c2c1OCN(Cc1ccc(F)cc1)C2 | 2 | -3 | 20 | 9 | 5
N#C/C(=C\c1ccc[nH]1)Sc1nc2ccccc2s1 | -10 | 1 | 3 | -1 | -16
CC(=O)c1ccc(NC(=O)CSc2nc(C3CCCC3)nc3c2c(=O)n(C)c(=O)n3C)cc1 | 2 | 21 | 2 | 0 | -5
CCn1ncc([N+](=O)[O-])c1C(=O)Nc1c(C)nn(Cc2ccc(F)cc2)c1C | -3 | -4 | 2 | -1 | -40*
N#Cc1ccccc1NC(=O)CSc1nc(-c2ccccc2)cc(C(F)(F)F)c1C#N | -1 | -3 | 133* | 42* | 15
CCc1ccc(N(CC)C(=O)c2ccc3c(=O)n4c(nc3c2)CCCCC4)cc1 | -4 | -6 | 13 | 0 | -2
O=C(CSc1nnc2scc(-c3ccccc3)n12)N1CCN(Cc2ccccc2)CC1 | -5 | 39* | 0 | 0 | 12
CCOc1nc(NCCC2=CCCCC2)nc(N2CCOCC2)n1 | -3 | 14 | 0 | 0 | 9
OC(c1cc(C(F)(F)F)nc2c(Cl)cc(Cl)cc12)C1CCCCN1 (stereo not given) | 14 | 20 | 32* | 5 | 26
O=C(NCc1ccncc1)c1nc(-c2ccc(C(F)(F)F)cc2)no1 | -10 | -1 | 8 | 0 | -39*

Screening data deposited in PubChem BioAssay by National Center for Advancing Translational Sciences (NCATS).
